This note sets out measurements from the OligoGym collection.
Note: reference of the scale not given here.

The target in one assay is ARL8B. Briefly: pooled miR-30 sensor sort-seq; sequence = guide strand. Conditions: shRNA.
Take TATCTTCACTGAATTGACCTGA: the sensor-assay potency score (higher = more potent) worked out at 0.755.

For the sequence TTTCCAAGCACTAGCACTGGAA, the sensor-assay potency score (higher = more potent) was -1.03.

Sequence TGTGATATCTATATTATCCTTT yielded a sensor-assay potency score (higher = more potent) of 0.458.

As to TATCATGTAAACAATAGCATTG, the sensor-assay potency score (higher = more potent) is -1.05.

Consider TTACCTTTAGTTACCTTCCTCA, for which the sensor-assay potency score (higher = more potent) was determined as 0.244.

Regarding TTGAATAGCAGCAAATTTCTCT, the sensor-assay potency score (higher = more potent) was 0.213.

Turning to TTTATCTAGAAGATTATGTAGC, the sensor-assay potency score (higher = more potent) was 0.313.

With TTTCTCTATCCTGAATAGCAGA, the sensor-assay potency score (higher = more potent) is -1.1.

As to TTTCGGGAAGCTTCTATCTTTT, the sensor-assay potency score (higher = more potent) is -1.11.

Take TTTCACGATCTGCAGCATCTAT: the sensor-assay potency score (higher = more potent) was -0.778.

Take TAATTCTAGGATTATAGCCAAG: the sensor-assay potency score (higher = more potent) was -1.33.

As for TAAACAATAGCATTGACTCCTC, the sensor-assay potency score (higher = more potent) is -0.391.

For the next assay, the target named is ARPC1A. The description is as above. Conditions: shRNA.
As to TTTGGAATATCTAACTTGGAGA, the sensor-assay potency score (higher = more potent) was -0.835.

As for TTTAATGTGCTTGCTCACCCAC, the sensor-assay potency score (higher = more potent) is -0.282.

Sequence TGAAGTCACATGATCCTGCTGC had a sensor-assay potency score (higher = more potent) of 0.622.

For ATTTGAAGTCACATGATCCTGC, the sensor-assay potency score (higher = more potent) stood at 0.383.

In the case of TTGGCTTCCAAACACCATCTTT, the sensor-assay potency score (higher = more potent) is -0.586.

Turning to TAACAAACAGAAATGAGTCGTG, the sensor-assay potency score (higher = more potent) came out at 0.708.

TTGAGTGATGCTATTCTGGTGC: the sensor-assay potency score (higher = more potent) was 0.522.

With AAATTTGCGACAATCTTGCTTG, the sensor-assay potency score (higher = more potent) is -0.036.

Sequence TCTGAGACAAATGACACACTTA displayed a sensor-assay potency score (higher = more potent) of 0.156.

Take TTTTGGAATATCTAACTTGGAG: the sensor-assay potency score (higher = more potent) was -0.944.

Turning to TATTCAAACAAAACCACACGGC, the sensor-assay potency score (higher = more potent) was -0.11.

For the sequence TATAGATGTGCACTTCGTGATT, the sensor-assay potency score (higher = more potent) was -0.958.
